# JMJD2A Tudor – JMJD2A Tudor domain (human) inhibition; O75164; AlphaScreen JMJD2A-Tudor / H3K4me3 peptide binding; Potency, µM (highest dose often 114 µM), without a hit: at the top dose activity change, negative = inhibition, most hits filed as inhibitors; 390,000 tested, 4.4% active; note: potency is the fitted concentration of half-maximal effect; % is set by controls: 0 for no effect and ±100 for the full control effect; nearly all actives have a fitted effect of over 50% in size
# HP1b chromo inh – blocks HP1-beta chromodomain binding to methylated histone tails; AID 540317; AlphaScreen HP1-beta / biotin-H3K9me3 peptide binding; 390,000 tested, 0.56% active; P83916; Potency, µM (doses to about 114 µM), without a hit: at the top dose activity change, negative = inhibition, hits mostly inhibitors; note: potency is the fitted concentration of half-maximal effect; nearly all actives have a fitted effect of over 70% in size
# Target sequence (P83916 whole entry, looked up): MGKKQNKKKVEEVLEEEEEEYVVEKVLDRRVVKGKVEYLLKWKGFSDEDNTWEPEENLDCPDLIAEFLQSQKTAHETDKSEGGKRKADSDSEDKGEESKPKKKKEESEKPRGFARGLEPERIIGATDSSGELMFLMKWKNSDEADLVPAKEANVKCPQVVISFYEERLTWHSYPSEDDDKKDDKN
#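 AlphaScreen: HP1-beta (50 nM) preformed 30 min with biotin-H3(1-18)K9me3 peptide (50 nM) in PBS pH 7.4, 0.01% Tween-20. Compound added for 30 min at RT, then streptavidin donor/nickel chelate acceptor beads (10 ug/mL) for 30 min.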
# CtBP-E1A blk – CtBP/E1A binding inhibition; activity change, % (test concentration not listed); 340,000 tested, 0.49% active; AlphaScreen GST-E1A/His-CtBP binding, 1536-well; hits give low values; AID 651724; in the data active = activity change below about -65%; inconclusive = mostly about -30% to -63%; note: % is set by controls: 0 for no effect and ±100 for the full control effect
#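 Protein mix (5X: 125 nM each GST-E1A, His-CtBP) was incubated with pinned compound 2 h at 37 deg C in dark, in 50 mM Tris pH 8.0 buffer with 300 mM NaCl. Glutathione donor and nickel acceptor beads followed; AlphaScreen signal read after 1 h.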
# Six1-Eya2 blk – blocks human Six1 binding to Eya2; activity change, % (no concentration beside the values); 360,000 tested, 0.56% active; AlphaScreen GST-Six1/His-Eya2 binding, biochemical; hits give low values; in the data active = activity change below about -65%; inconclusive = mostly about -30% to -63%; note: % is set by controls: 0 for no effect and ±100 for the full control effect
#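 AlphaScreen luminescence read after one hour at 37 °C in darkness. Pin-transferred compounds met GST-Six1 and His-Eya2 protein (5X stock 250 nM/500 nM) plus glutathione donor and Ni-chelate acceptor beads (5X, 50 ug/mL).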
# BAZ2B inh – inhibitors of human BAZ2B bromodomain; Q9UIF8; AlphaScreen BAZ2B-H3K14Ac peptide displacement; Potency, µM (titrated, usually from 114 µM), without a hit: top-dose activity change, negative = inhibition, most hits filed as inhibitors; 360,000 tested, 4.4% active; AID 504333; note: potency is the fitted concentration of half-maximal effect; % is set by controls: 0 for no effect and ±100 for the full control effect; nearly all actives have a fitted effect of over 60% in size
#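 Inhibition is scored as reduced AlphaScreen emission. The BAZ2B/b-H3(5-23)K14Ac complex (50 nM each) in PBS pH 7.4, 0.01% Tween-20 meets compound (up to 110 uM) for 30 min at RT before bead addition.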
# G9a inh – G9a (human) methyltransferase inhibition; G9a H3K9 monomethylation, AlphaScreen, 2 h; Potency, µM (doses to about 102 µM), without a hit: at the highest dose activity, negative = inhibition, hits mostly inhibitors; 350,000 tested, 8.8% active; note: potency is the fitted concentration of half-maximal effect; % is set by controls: 0 for no effect and ±100 for the full control effect; nearly all actives have a fitted effect of over 75% in size
# Target sequence (Q96KQ7 913-1193 limits assumed): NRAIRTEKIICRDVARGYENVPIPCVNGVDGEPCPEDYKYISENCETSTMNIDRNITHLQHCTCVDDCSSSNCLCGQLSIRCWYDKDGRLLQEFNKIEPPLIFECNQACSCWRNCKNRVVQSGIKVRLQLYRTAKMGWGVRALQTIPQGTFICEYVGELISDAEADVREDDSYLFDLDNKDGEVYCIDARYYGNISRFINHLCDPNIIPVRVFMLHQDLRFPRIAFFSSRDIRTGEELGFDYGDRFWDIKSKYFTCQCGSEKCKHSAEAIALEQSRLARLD
#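 Readings reflect AlphaScreen signal from monomethyl-H3K9 antibody detection. HMT at 20 nM; substrate b-H3K9 500 nM; cofactor SAM 20 uM; 2 h RT reaction; compounds tested as titrations in qHTS with 15 min preincubation.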
# * marks the source's active call; other numbers are inactive results; ? = inconclusive; / = no result given; ! = repeats disagree; [ ] = another dose, or the depositor's remark. Hits are enriched below; roughly 10% of the tested compounds scored in any of these assays. Unless noted, calls come from the whole dose curve; as a rule, active = well fitted inhibition curve with a large enough effect; inconclusive = small, poorly fitted or top-dose-only effect; inactive = no such curve, though single readings can be large or run the other way.
SMILES,JMJD2A Tudor,HP1b chromo inh,CtBP-E1A blk,Six1-Eya2 blk,BAZ2B inh,G9a inh
CC(=O)[C@@H]1CC[C@@H]2[C@@H]3CCC4=CC(=O)CC[C@@]4(C)[C@H]3CC[C@]21C,/,/,/,/,/,22%[21.5 µM]
CN1CCCC2(CCN(C(=O)Oc3ccccc3)CC2)C1,/,/,/,/,/,9%[12.7 µM]
FC(F)(F)c1nc(N2CCN(c3ccccc3)CC2)nc2c1CCCCC2,21%,55%,8,9,4%,43%[59 µM]
O=C(/C=C/c1ccccc1)NC(NC(=S)Nc1cccc2cccnc12)C(Cl)(Cl)Cl (configuration not stated),/,/,/,/,/,14µM*
C[S+](CC[C@H](N)C(=O)O)C[C@H]1O[C@@H](n2cnc3c(N)ncnc32)[C@H](O)[C@@H]1O (some centres not stated),13µM*,9%,6,5,4%,3.5µM*
CC(C)N(CC[C@@](C(N)=O)(c1ccccc1)c1ccccn1)C(C)C,/,/,/,/,/,-2%[12.7 µM]
C=CCN1C(=O)NC(=O)/C(=C/c2ccc(OC)c(CSc3ccccn3)c2)C1=O,79µM*,55%,7,6,14%[57.1 µM],11µM*
Cc1ccc(NS(=O)(=O)c2ccc(OCC(=O)N3CCN(C)CC3)cc2)cc1,-10%,18%,-3,5,-12%,/
O=C(/C=C/c1ccc(Br)cc1)NC(=S)N1C[C@H]2C[C@H](C1)c1cccc(=O)n1C2,-31%,11%,-10,-1,-11%,50µM*
COc1ccccc1NC(=O)N(Cc1ccco1)C1CCN(C(C)=O)CC1,-13%,50%,/,/,4%,6%[59 µM]
COc1cc(/C=C2/C(=O)N(c3ccccc3)N=C2C)ccc1OS(=O)(=O)c1ccccc1,/,/,/,/,28µM*,35µM*
COC(=O)c1cccc(N=Cc2c(O)n(Cc3ccc(F)cc3)c(=O)[nH]c2=O)c1,-6%,20%,5,12,-21%,-29%
CCN(CC)CCSc1nc2ccccc2c(=O)n1-c1ccc(Cl)cc1,-20%,-3%,/,/,-23%,2%[59 µM]
c1ccc(-c2ccc(-c3n(-c4ccccn4)c4ccccc4[n+]3-c3ccccn3)cc2)cc1,?,31%,/,-7,?,35µM*
Cn1c(O)c(C=Nc2ccccc2)c(=O)n(C)c1=O,-7%,4%,-10,-4,8%,2%
C=Cn1ccnc1P(=S)(c1ccc(N(C)C)cc1)c1nccn1C=C,?,11%,-21,-6,?,-30%[59 µM]
CN1C(=O)N(C)C(=O)C2(Cc3cc([N+](=O)[O-])ccc3N(C)C2)C1=O,-1%,30%,-8,-2,-6%,0%
CN1CCN2c3ccc(N)cc3CC3(C(=O)NC(=O)NC3=O)C2C1 (configuration not stated),89µM*,-12%,8,2,7.9µM*,18µM*
CC(C)[N+](C)(CCC(C(N)=O)(c1ccccc1)c1ccccc1)C(C)C,25µM*,?,2,2,-18%,-74%[2.33 µM]
COc1cc(CN2C(=O)NC(=O)C3(Cc4cc(C)ccc4N(C)C3)C2=O)cc(OC)c1 (configuration not stated),-32%,23%,0,-2,-35%,?
NCC(=O)c1ccccc1,-18%,33%,6,0,/,/
CCCNC(=O)c1cnn2c(C)c(Cc3c(C)cc(C)cc3C)c(C)nc12,?,12%,/,/,10%,-3%[59 µM]
NC1=N[C@H](O)[C@H]2C3O[C@]4(O)O[C@H](C(O)[C@@]2(N1)[C@@H]4O)C3(O)CO (some centres not stated),/,/,/,/,/,2%[59 µM]
CC[C@@H]1/C=C/C=C/C[C@H](C)[C@@H](O)[C@](C)(O)C(=O)[C@H](C)[C@@H](O)[C@H](C)C(=O)[C@H](C)[C@@H](O)[C@H](C)/C=C/C(=O)O[C@H]2[C@@H](C)[C@@H](CC1)O[C@@]1(CC[C@@H](C)[C@@H](C[C@H](C)O)O1)[C@@H]2C,/,/,/,/,/,7%[59 µM]
CCOc1ccccc1N1C(=O)CC(=O)NC1=O,-5%,6%[57 µM],/,11,?,79µM*
SMILES,JMJD2A Tudor,HP1b chromo inh,CtBP-E1A blk,Six1-Eya2 blk,BAZ2B inh,G9a inh
Cc1c(C)c2ccc(OCC(=O)N3CCC[C@@H]3C(=O)O)c(C)c2oc1=O,?,16%,2,-8,-9%[57.1 µM],/
COc1cccc(CCNCc2ccc(SC)cc2)c1,25µM*,?,2,-17,50µM*,3.2µM*
O=S1(=O)OCCC(c2ccccc2)N1Cc1ccccc1 (configuration not stated),26%,51%,8,10,-4%,-1%
C[C@H](N)CN1CCc2ccc(Br)cc21,-25%,13%,-9,-6,/,45µM*
Cc1cccc(OCC(O)CN2CC2)c1 (configuration not stated),/,/,3,-8,/,/
COc1cc2c3cc1Oc1c(OC)c(OC)cc4c1C(Cc1cccc(c1)Oc1ccc(c(O)c1)CC3N(C)CC2)N(C)CC4 (configuration not stated),/,/,/,/,/,-4%[2.33 µM]
CCC(CC)NC1CCCCC1OC (configuration not stated),50µM*,19%,13,-2,?,?
C[N+]1([O-])[C@@H]2CC(OC(=O)[C@@H](CO)c3ccccc3)C[C@@H]1[C@H]1O[C@H]12 (some centres not stated),/,/,/,/,/,9%[59 µM]
CC(C)(C)OC(=O)NNC(=S)NC1CCCCC1,-3%,29%,23,0,-16%,25µM*
CNC(C(=O)c1ccccc1)C(OC)c1ccccc1 (configuration not stated),14%,69%,-2,4,-37%,?
Cc1cc(C(=O)Cn2nnc(-c3ccc(Cl)cc3)n2)c(C)n1-c1ccccc1,-12%,21%,-20,-11,-33%,5%[59 µM]
Cn1cnc(CCN)c1,14µM*,17%,-21,3,/,7.9µM*!
O=C1NC(=O)N(Cc2ccccc2)C(=O)/C1=C/c1cnn(-c2ccccc2)c1,/,/,/,/,?,5.6µM*
COc1ccc(N2CCN(Cc3nc4ccccc4[nH]3)CC2)cc1,-34%,16%,13,10,-26%,32µM*
N#Cc1cccc(NC(=O)N2CC[C@@]3(CCCN(C(=O)Oc4ccccc4)C3)C2)c1,/,/,/,/,/,6%[12.7 µM]
CC(N)Cc1c[nH]c2ccc(O)cc12 (configuration not stated),-17%,39%,-7,-2,/,7.9µM*
CC12CCCCC1(O)[N+](=O)C1=C(CCCC1)N2[O-] (configuration not stated),-11%[57.1 µM],24%,11,1,?,?
CC(C)(C)c1ccc(C(=O)NCCN2CCOCC2)cc1,-16%,44%,/,5,/,/
COc1ccc(N=Cc2c(O)n(-c3ccc(C)cc3)c(=O)[nH]c2=O)cc1,-7%,57%,6,0,5%,9%
CC(C)CN1CCCC2(CCN(C(=O)Oc3ccccc3)CC2)C1,/,/,/,/,/,3%[12.7 µM]
OCCN(Cc1ccccc1)Cc1cccc(F)c1,7.1µM*,?,0,4,45µM*,7.1µM*
O=C(Nc1ccc(Cl)c(Cl)c1)c1ccco1,7%,35%,9,0,?,/
COC(=O)c1c(C)n(Cc2ccccc2)c2ccc(O)cc12,-15%,38%,0,3,-37%,8.9µM*
COc1ccccc1CNCc1cc(OC)c(OC)cc1OC,2.5µM*,?,1,0,50µM*,3.2µM*

# Compound activity: PubChem, National Center for Advancing Translational Sciences (NCATS)
